Source: PubChem BioAssay
Cruzain noTriton = inhibitors of Trypanosoma cruzi cruzain without detergent. P25779. purified cruzain, Z-FR-AMC fluorescence, no detergent. Potency, µM, most hits filed as inhibitors. 200,000 tested, 2.3% active; note: nearly all actives have a fitted effect of over 40% in size
Target sequence (P25779 123-467 limits assumed): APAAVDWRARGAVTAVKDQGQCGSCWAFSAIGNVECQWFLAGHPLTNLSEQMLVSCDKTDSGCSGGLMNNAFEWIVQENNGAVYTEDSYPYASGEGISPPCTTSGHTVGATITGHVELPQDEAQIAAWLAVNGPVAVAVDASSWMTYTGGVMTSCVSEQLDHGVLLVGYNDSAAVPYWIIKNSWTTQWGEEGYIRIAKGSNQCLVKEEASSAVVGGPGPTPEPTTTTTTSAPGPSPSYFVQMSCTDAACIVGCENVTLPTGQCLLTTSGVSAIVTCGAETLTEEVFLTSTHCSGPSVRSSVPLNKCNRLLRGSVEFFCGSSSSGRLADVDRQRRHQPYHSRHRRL
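Detergent-free condition (0.00005% Triton X-100) in acetate buffer pH 5.5 with DTT. 1.5 nM enzyme and compound were pre-mixed 15 min, then 2 uM Z-FR-AMC substrate added; reaction progress from fluorescence change between first and third reads (60 s).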
Cruzain inh Det = blocks cruzain activity in presence of Triton detergent; P25779; purified cruzain, Z-FR-AMC fluorescence, 0.01% Triton; Potency, µM, hits mostly inhibitors; 200,000 tested, 0.43% active; note: nearly all actives have a fitted effect of over 40% in size
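Cysteine protease activity tested under reducing, mildly acidic conditions (100 mM sodium acetate pH 5.5, 5 mM DTT) plus 0.01% Triton X-100. Cruzain 1.5 nM; substrate Z-FR-AMC 2 uM; 15 min compound preincubation at room temperature.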
Large screens that a line does not name were inactive. Compounds with a hit are over-represented: about 2.6% of the library has one in this group of screens. Calls come from the whole dose curve; as a rule, active = well fitted curve in the direction sought with a large enough effect; inconclusive = small, poorly fitted or top-dose-only effect, or another doubt; inactive = no such curve, though single readings can be large; an effect the other way counts as inactive or inconclusive.

Oc1ccc2c(c1-c1c(O)c(Br)cc3c1CCCC3)CCCC2	none
CC1CCN(S(=O)(=O)c2ccc3c(ccc(=O)n3CC(=O)NCc3ccccc3Cl)c2)CC1	none
O=C(CCSCc1ccc(Cl)cc1)N1CCN(c2ccccc2F)CC1	none
CC1=Nc2cc(C(=O)NC3CCCCC3)ccc2Sc2ccc(Cl)cc21	Cruzain noTriton 25.1µM
O=C1C=CC(=O)c2c(O)cccc21	Cruzain noTriton 7.9µM
COc1ccc(NC(=O)COC(=O)C(CC(C)C)N2C(=O)C3CC=CCC3C2=O)cc1Cl (stereo not given)	Cruzain noTriton 10µM, Cruzain inh Det 7.1µM
CN(C)c1ncc2nc(-c3ccccc3)c(=O)n(C)c2n1	none
CCOC(=O)c1c(Nc2ccccc2)sc(/C=C2\C=Nc3ccccc32)c1O	none
O=C(NCCc1ccccc1)c1ccc(=O)oc1	none
Cc1cccc(N2CCN(S(=O)(=O)c3cc(C(=O)Nc4ccc(Oc5ccccc5)cc4)ccc3F)CC2C)c1 (stereo not given)	none
COc1ccccc1Nc1nc(-c2sc(NC(=O)c3ccc([N+](=O)[O-])cc3)nc2C)cs1	Cruzain noTriton 4µM
CC(C)CC(C(=O)OCC(=O)Nc1ncc(Cl)cc1Cl)N1C(=O)c2ccccc2C1=O (stereo not given)	Cruzain noTriton inconclusive
Cc1nc(SCc2cccc(Cl)c2)nc2c1CCCC2	none
COc1cccc(-c2nnc3sc(CN4CCCCC4)cn23)c1	none
Cc1ccc(C(=O)Nc2ccc(S(=O)(=O)N3CCc4ccccc43)cc2)o1	none
CCCC[C@@H]1C[C@H]1C(NC(=O)c1cccnc1)c1ccc(Cl)cc1 (stereo not given in full)	none
CCc1ccc(OC(C)C(=O)Nc2c(C(=O)c3ccccc3)oc3ccccc23)cc1 (stereo not given)	none
Cc1cc(F)ccc1NC(=O)Cn1cc(S(=O)(=O)NC(C)C)c(S(=O)(=O)NC(C)C)c1	none
COc1ccc(-c2csc(N3C(=O)C4C5c6ccccc6C(c6ccccc65)C4C3=O)n2)cc1 (stereo not given)	Cruzain noTriton 16µM
CCCCOC(=O)CCN1C(=O)/C(=C2\SC(=S)N(CCC(=O)OCCCC)C2=O)SC1=S	Cruzain noTriton 12.6µM
Cn1c(=O)c2[nH]cnc2n(C)c1=O.[CH2-][C@H](Cc1cccc2cc(C(=O)O)c(=O)oc12)OC.[Hg].[OH-]	none
COc1cc2c(cc1NC(=O)COc1ccccc1OC)oc1ccccc12	none
CCOC(=O)N1CCC(NC(=O)c2ccc3c(c2)N(Cc2cc(C)ccc2C)C(=O)c2ccccc2S3=O)CC1 (stereo not given)	Cruzain noTriton inconclusive
Cc1ccc(S(=O)(=O)OCC(=O)O)cc1	none
S=C(NCc1ccc(Cl)c(Cl)c1)Nc1ccc2c(c1)OCO2	none
O=C1C(Cl)=C(N2CCN(Cc3ccccc3)CC2)C(=O)N1c1ccccc1	none
CCn1c(O)c(/C=C2\C=Nc3ccccc32)sc1=Nc1ccc(C)cc1	Cruzain noTriton 16µM
CCOc1ccc(S(=O)(=O)c2c(C(=O)c3ccc(C)c(C)c3)cnc3ccccc23)cc1	Cruzain noTriton 20µM
O=C1/C(=C/c2ccc([N+](=O)[O-])cc2)C=C(c2ccccc2)N1c1ccc(O)cc1	Cruzain noTriton inconclusive
CCC1(C)Cc2ccccc2-c2c1c(=O)n(Cc1ccccc1)c1nnnn21 (stereo not given)	Cruzain noTriton inconclusive
CCOc1ccccc1Nc1nnc(SC(C)C(=O)Nc2nc(-c3ccccc3)cs2)s1 (stereo not given)	Cruzain noTriton 7.9µM
COC(=O)c1ccc(NC(=O)COc2ccc(C3C(C#N)=C(N)Oc4c3ccc3ccccc43)cc2OC)cc1 (stereo not given)	Cruzain noTriton 7.9µM
Cc1cccc(N2CCN(c3nc4ccccc4c4nnc(C)n34)CC2)c1C	none
N#CC1=C(N)Oc2c(ccc3ccccc23)C1c1cccs1 (stereo not given)	Cruzain noTriton inconclusive
Cc1ccc(Cl)cc1NC(=O)Nc1cccc(OCc2cc(=O)n3ccccc3n2)c1	none
O=C(Cn1c(=O)n(Cc2ccc3c(c2)OCO3)c(=O)c2ccccc21)Nc1cccc(Cl)c1	none
CC1=Nc2cc(C(=O)NC3CCCC3)ccc2Sc2ccc(Br)cc21	Cruzain noTriton inconclusive
COc1ccc(-c2n[nH]c3c2C(c2ccc(O)cc2)N(c2ccc(Br)cc2)C3=O)cc1 (stereo not given)	Cruzain noTriton inconclusive
Cc1cccc(C(=O)Nc2cccc(OCc3cc(=O)n4ccccc4n3)c2)c1	none
CCCSCCCNC(=O)c1ccc2nc(Cc3ccccc3)oc2c1	none
COc1ccc(C(=O)c2c(N)c(-c3nc(-c4ccc(OC)cc4)cs3)c3ccccn23)cc1	Cruzain noTriton inconclusive
Cc1cccc(C2=NN(c3ccccc3)[C@@H](C(=O)N3CCOC3=O)[C@@H]2c2ccc(Cl)cc2)c1	Cruzain noTriton 22µM
c1ccc(-c2nc(CSc3nnnn3-c3ccccc3)cs2)cc1	none
COc1cccc(NC(=O)Cn2c(=O)n(CCc3ccc(OC)c(OC)c3)c(=O)c3ccccc32)c1	none
COCCN1CN=C(Nc2nc3ccccc3o2)NC1	none
Cc1cc(=Nc2ccc3c(c2)c(N)cc(C)[n+]3C)nc(N)n1C	none
COc1cc2c(cc1NC(=O)CN1CCN(S(=O)(=O)c3ccccc3F)CC1)oc1ccccc12	Cruzain noTriton 25µM
COc1ccc(NC(=S)NC2CCCCCC2)c(OC)c1	none
CCOC(=O)/C(C#N)=N/Nc1ccc(S(=O)(=O)N2CCc3ccccc32)cc1	Cruzain noTriton 25µM
NC(=O)c1c(NC(=O)c2ccc(S(=O)(=O)N3CCOCC3)cc2)sc2c1CCCCC2	Cruzain noTriton inconclusive
COc1cccc(Nc2ncc3nc(-c4cccs4)c(=O)n(Cc4cccs4)c3n2)c1	Cruzain noTriton 5µM
CC1=CN2C(=N)/C(=C/c3ccc(C)o3)C(=O)N=C2S1	none
FC(F)(F)c1ccccc1-c1cc(NCc2cccnc2)ncn1	none
Cc1ccc(CN2CCSc3ccc(C(=O)Nc4ccc(C)cc4)cc32)cc1	Cruzain noTriton 10µM
COc1ccc(-c2csc(N3C(=O)C4C5c6ccccc6C(c6ccccc65)[C@@H]4C3=O)n2)cc1 (stereo not given in full)	Cruzain noTriton 10µM
COC(=O)c1ccc(NC(=O)COc2ccccc2OC)cc1	none
COc1ccc(OC)c(C2c3c(-c4ccc(Br)cc4)n[nH]c3C(=O)N2c2ccc(Cl)cc2)c1 (stereo not given)	Cruzain noTriton 16µM
Cc1cc(C)cc(-c2cc3c(c(-c4c(O)c(-c5cc(C)cc(C)c5)cc5c4CCCC5)c2O)CCCC3)c1	Cruzain noTriton 16µM
COc1ccccc1N1CCN(S(=O)(=O)c2ccccc2F)CC1	none
Cc1cccc(C2=NN(c3ccc(Br)cc3)[C@@H](C(=O)N3CCOC3=O)[C@@H]2c2ccc([N+](=O)[O-])cc2)c1	Cruzain noTriton 6.3µM
CCc1ccc(NC(=O)C2CCN(C(=O)N3CC(CC)Oc4ccccc43)CC2)cc1 (stereo not given)	Cruzain noTriton inconclusive
COc1cccc(Nc2ncc3ncc(=O)n(Cc4cccs4)c3n2)c1	none
COc1cc(NC(=O)c2cccc3c2C(=O)N(C2CCCCC2)C3)cc(OC)c1	none
COc1ccc(-c2nc(CCNC(=O)Cc3ccc(F)cc3)cs2)cc1	none
CCCCCCc1cc2cc(-c3cn4c(n3)sc3cc(OC)ccc34)c(=O)oc2cc1O	none
COc1ccc(Cn2c(C(=O)O)c(CNCC(C)c3ccccc3)c3ccc(OC)cc32)cc1 (stereo not given)	none
COc1ccc(NC(=O)COC(=O)/C=C/C(=O)OCC(=O)Nc2ccc(OC)c(Cl)c2)cc1Cl	Cruzain noTriton 25µM
